Screening data deposited in PubChem BioAssay by National Center for Advancing Translational Sciences (NCATS).
WRN helicase inh: qHTS for Inhibitors of WRN Helicase; Bifunctional 3'-5' exonuclease/ATP-dependent helicase WRN (Homo sapiens), Q14191; WRN helicase unwinding, fluorescent forked duplex, kinetic; Potency, µM (series often up to 114 µM), for the others: at the highest dose activity change, negative = inhibition, usual class: inhibitors; 360,000 compounds, 0.46% hits; AID 651768, 2012; note: potency is the fitted concentration of half-maximal effect; % is set by controls: 0 for no effect and ±100 for the full control effect; nearly all actives have a fitted effect of over 55% in size
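Enzyme (20 nM final) and test compound sit together 15 min at room temperature before substrate addition. Substrate is a single-forked duplex oligonucleotide (100 nM) labelled with fluorophore and quencher, with 2 mM ATP; helicase unwinding raises red fluorescence, read kinetically.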
POLI inh: qHTS for Inhibitors of Polymerase Iota; DNA polymerase iota (Homo sapiens), Q9UNA4; Pol iota fluorescent replication assay, 10 min; Potency, µM (titrated, usually from 115 µM), inactives show at the highest dose activity, negative = inhibition, hits mostly inhibitors; 390,000 compounds, 1% hits; note: potency is the fitted concentration of half-maximal effect
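Fluorescent replication assay read twice, at 0 min and 10 min after adding 50 nM (final) substrate. Enzyme (10 nM) and compounds were first incubated 15 min at room temperature; enzyme-free buffer wells were negative controls.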
Pol beta inh: qHTS Assay for Inhibitors of DNA Polymerase Beta. P06746. Pol beta primer extension/strand displacement, fluorescence kinetic. Potency, µM (titrated, usually from 114 µM), without a hit: top-dose activity change, negative = inhibition, actives largely listed as inhibitors. 340,000 compounds, 1.3% hits; note: potency is the fitted concentration of half-maximal effect; % is set by controls: 0 for no effect and ±100 for the full control effect
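Homogeneous kinetic assay of primer extension and strand displacement by 10 nM Pol beta, preincubated 15 min at room temperature with compound before 50 nM substrate (final) was added. Read at 0 and 10 min; four-parameter Hill fit.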
Pol kappa inh-1: qHTS for Inhibitors of Polymerase Kappa; 400,000 compounds, 0.53% hits; Potency, µM (series often up to 107 µM), for the others: top-dose activity, negative = inhibition, actives largely listed as inhibitors; DNA polymerase kappa (Homo sapiens), Q9UBT6; purified Pol kappa, fluorescent DNA synthesis assay, 10 min; note: potency is the fitted concentration of half-maximal effect; % is set by controls: 0 for no effect and ±100 for the full control effect
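Inhibition of 10 nM Pol kappa is measured by a fluorescent read-out at 0 and 10 min following addition of 50 nM substrate (final), with a 15-min room-temperature compound preincubation.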
Pol eta inh-1: qHTS for Inhibitors of Polymerase Eta; DNA polymerase eta (Homo sapiens), Q9Y253; recombinant Pol eta, fluorescent DNA replication assay; Potency, µM (top dose mostly 114 µM), without a hit: at the highest dose activity change, negative = inhibition, most hits filed as inhibitors; 390,000 compounds, 1.2% hits; note: potency is the fitted concentration of half-maximal effect; % is set by controls: 0 for no effect and ±100 for the full control effect
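Pol eta (10 nM) was preincubated with compounds for 15 min at room temperature, after which fluorescent replication substrate (50 nM final) was added to start the reaction. Fluorescence was read kinetically at 0 and 10 min.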
FEN1 inh-1: qHTS Assay for the Inhibitors of Human Flap endonuclease 1 (FEN1); P39748; Recombinant FEN1 flap cleavage, fluorescence, 15 min; Potency, µM (top dose mostly 114 µM), for the others: at the highest dose activity change, negative = inhibition, most hits filed as inhibitors; 390,000 compounds, 0.35% hits; note: potency is the fitted concentration of half-maximal effect; % is set by controls: 0 for no effect and ±100 for the full control effect; nearly all actives have a fitted effect of over 65% in size
Target sequence (P39748 whole entry, looked up): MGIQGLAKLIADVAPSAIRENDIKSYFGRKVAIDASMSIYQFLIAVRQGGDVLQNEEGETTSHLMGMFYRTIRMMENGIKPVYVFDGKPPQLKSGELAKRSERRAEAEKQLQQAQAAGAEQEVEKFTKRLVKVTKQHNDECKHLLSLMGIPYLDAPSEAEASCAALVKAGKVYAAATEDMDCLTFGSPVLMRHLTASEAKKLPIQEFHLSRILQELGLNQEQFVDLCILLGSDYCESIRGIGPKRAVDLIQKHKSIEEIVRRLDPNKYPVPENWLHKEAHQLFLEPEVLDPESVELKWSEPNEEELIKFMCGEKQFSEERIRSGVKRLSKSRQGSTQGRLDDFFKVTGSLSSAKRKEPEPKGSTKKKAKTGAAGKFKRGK
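Enzyme 10 nM, 15 min RT preincubation with compound; start with substrate 50 nM final; reads at 0 and 15 min; qHTS titration, four-parameter Hill fit.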
TbPGK inh: qHTS for inhibitors of Phosphogylcerate Kinase: Hit Validation Screen. Potency, µM (top dose mostly 57.5 µM), for inactives: top-dose activity change, negative = inhibition, usual class: inhibitors. 500 compounds, 79% hits. shares compounds with Pol kappa inh-1. TbPGK coupled GAPDH assay, Kinase-Glo luminescence. AID 686980, 2013; note: potency is the fitted concentration of half-maximal effect; % is set by controls: 0 for no effect and ±100 for the full control effect; nearly all actives have a fitted effect of over 65% in size
Pol iota confirm: qHTS for Inhibitors of Polymerase Iota: Confirmatory Assay for Cherry-picked Compounds; shares compounds with Pol kappa inh-1; 1,500 compounds, 77% hits; AID 720496, 2013; Potency, µM, actives largely listed as inhibitors; Pol iota primer extension, TAMRA/BHQ fluorescence; note: potency is the fitted concentration of half-maximal effect
GALK inh confirm: Confirmation Assay for Inhibitors of Human Galactokinase (GALK); shares compounds with Pol eta inh-1; purified GALK, Kinase-Glo ATP depletion luminescence; Potency, µM (doses to about 115 µM), for the others: top-dose activity, negative = inhibition, hits mostly inhibitors; 150 compounds, 70% hits; AID 2015, 2009
Target sequence (P51570 whole entry, looked up): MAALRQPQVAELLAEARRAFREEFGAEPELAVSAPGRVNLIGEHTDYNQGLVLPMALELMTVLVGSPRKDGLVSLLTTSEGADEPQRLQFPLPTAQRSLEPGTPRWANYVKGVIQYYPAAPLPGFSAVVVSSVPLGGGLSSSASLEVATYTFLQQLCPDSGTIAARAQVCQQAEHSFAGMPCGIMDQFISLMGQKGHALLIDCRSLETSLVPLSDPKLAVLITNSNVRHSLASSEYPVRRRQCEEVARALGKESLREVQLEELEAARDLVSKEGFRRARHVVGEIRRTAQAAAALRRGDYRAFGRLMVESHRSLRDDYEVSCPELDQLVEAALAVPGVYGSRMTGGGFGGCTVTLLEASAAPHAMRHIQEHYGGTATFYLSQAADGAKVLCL
Redox cycling: Confirmatory Assay for Inhibitors of Human Galactokinase (GALK): Phenol-HRP redox assay counterscreen; Phenol red-HRP H2O2 redox cycling, absorbance 600 nm; Potency, µM (doses to about 115 µM), without a hit: at the top dose activity change, negative = H2O2 signal, usual class: inhibitors; AID 2035, 2009; 150 compounds, 40% hits; shares compounds with Pol eta inh-1
HEK293 tox: Secondary Assay for Inhibitors of Human Galactokinase (GALK): HEK-293 Cell Viability Assay. shares compounds with Pol eta inh-1. HEK-293 viability, ATP luminescence (CellTiter-Glo), 24/48 h. Potency, µM (titrated, usually from 46.1 µM), without a hit: top-dose activity change, negative = cytotoxicity, hits mostly inhibitors. 170 compounds, 10% hits. AID 2547, 2010; note: potency is the fitted concentration of half-maximal effect; % is set by controls: 0 for no effect and ±100 for the full control effect
Pol kappa inh-2: qHTS for Inhibitors of Polymerase Kappa: Confirmatory Assay for Cherry-picked Compounds. shares compounds with Pol eta inh-1. purified Pol-kappa, fluorescent strand-displacement substrate. Potency, µM, usual class: inhibitors. 920 compounds, 76% hits; note: potency is the fitted concentration of half-maximal effect
Pol eta inh-2: qHTS for Inhibitors of Polymerase Eta: Confirmatory Assay for Cherry-picked Compounds | shares compounds with Pol eta inh-1 | Pol eta primer extension, TAMRA/BHQ fluorescence, 10 min | Potency, µM, most hits filed as inhibitors | 2,600 compounds, 64% hits; note: potency is the fitted concentration of half-maximal effect
FEN1 inh-2: qHTS Assay for the Inhibitors of FEN1: Confirmatory Assay for Cherry-picked Compounds | shares compounds with FEN1 inh-1 | FEN1 flap cleavage, TAMRA/BHQ2 fluorogenic DNA substrate | Potency, µM, actives largely listed as inhibitors | 880 compounds, 79% hits; note: potency is the fitted concentration of half-maximal effect; nearly all actives have a fitted effect of over 60% in size
An asterisk follows results filed as active; ? = inconclusive; / = no result shown; [ ] = another dose, or the depositor's remark. Rows were chosen to be rich in hits. Some 2.4% of all compounds tested hit in one or more screens of this group. Calls come from the whole dose curve; as a rule, active = well fitted curve in the direction sought with a large enough effect; inconclusive = small, poorly fitted or top-dose-only effect, or another doubt; inactive = no such curve, though single readings can be large; an effect the other way counts as inactive or inconclusive.

SMILES	WRN helicase inh	POLI inh	Pol beta inh	Pol kappa inh-1	Pol eta inh-1	FEN1 inh-1	Pol iota confirm	Pol eta inh-2	others
CC(=O)Nc1sc2c(c1-c1nc3ccccc3s1)CCCN(C(C)C)C2	/	/	/	/	/	/	53*	/	Pol kappa inh-2=12*;FEN1 inh-2=7.6*
C#CCOCCOCCOCCNc1nc(N2CCN(C(=O)Cn3cc(CCO)nn3)CC2)nc(N2CCN(C(=O)Cn3cc(CCCCN)nn3)CC2)n1	-3%	8%	/	-11%	-13%	-4%	/	/
O=C1c2ccccc2C(=O)c2c1cccc2N(CCO)CCO	-9%[57.1 µM]	42%	19%	-8%	-25%	-21%	/	/
CCCSc1nc(-c2ccccc2)[nH]c1S(=O)(=O)c1ccc(C)cc1	/	4%	8%	-11%	-25%	-22%	/	/
COc1ccc(-n2nnc3c(=O)n(CC(=O)N4CCC(C)CC4)cnc32)cc1	-6%	17%	-7%	10%	-5%	19%	/	/	GALK inh confirm=-5%;Redox cycling=1%;HEK293 tox=-5%
O=[N+]([O-])c1ccc(Cl)c(S(=O)(=O)/N=C(/Sc2ccc(Br)cc2)c2ccccc2)c1	/	19%	/	-13%	/	-11%	/	/
N=C1/C(=C/c2ccc(-c3cccc(C(=O)O)c3)o2)C(=O)N=C2SC=C(c3ccccc3)N12	35µM*	4µM*	28µM*	7.1µM*	3.2µM*	?	19*	7.6*	TbPGK inh=37µM*;FEN1 inh-2=24*
CC(=O)Nc1sc2c(c1-c1nc3ccccc3s1)CCN(C)C2	/	/	/	/	/	/	38*	/	FEN1 inh-2=5.4*
Cc1ccc(S(=O)(=O)/N=C2\C=C(Nc3cccc(C(=O)O)c3)C(=O)c3ccccc32)cc1	8%	4µM*	?	3%	32µM*	?	75*	48*
COc1ccc(-c2ccc3c(c2)S(=O)(=O)c2cccc(C(=O)NCc4ccccc4Cl)c2C3=O)cc1OC	-32%[11.6 µM]	10µM*	/	-2%	?	?	17*	27*
CCC(=O)N1CCc2cc(CNS(=O)(=O)c3cc(Cl)ccc3OC)ccc21	/	31%	-1%	-9%[60.1 µM]	-8%	-12%	/	/
O=C(O)COc1ccccc1C=NNc1ccc([N+](=O)[O-])cc1S(=O)(=O)Nc1ccc(Cl)cc1	?	?	/	-34%	22µM*	-15%	84*	48*	Pol kappa inh-2=?;FEN1 inh-2=76*
O=C(CSc1nc(-c2ccccc2)nc2c1Cc1ccccc1O2)Nc1ccc(C(=O)O)cc1	?	?	2µM*	10µM*	7.9µM*	?	9.5*	?	Pol kappa inh-2=42*
CCc1ccc2oc(C(=O)NCCc3ccc(OC)c(OC)c3)cc(=O)c2c1	/	17%	?	-8%	-14%	14%	/	/
CCOc1ccc(CNC(=O)CCCn2c(=O)c3cccn3c3ccc(F)cc32)cc1	/	19%	-11%	7%	-18%	0%	/	/
CC(C)[C@H](NC(=O)C1CC(=O)N(c2ccc3c(c2)OCO3)C1)C(=O)NC1CCCC1 (stereo partly specified)	-16%[11.6 µM]	16%	?	5%	32µM*	8%	?	76*
CCN(CC)CCC(=O)Nc1cccc2c1C(=O)c1ccccc1C2=O	?	16µM*	20µM*	-21%	-28%	16µM*	?	/	FEN1 inh-2=6*
O=C(O)C1OC(Oc2cc3oc(-c4ccccc4)cc(=O)c3c(O)c2O)C(O)C(O)C1O (stereo unspecified)	6%	10µM*	50µM*	79µM*	-16%	50µM*	21*	/	FEN1 inh-2=34*
O=S(=O)(O)c1cc(O)c(N=Nc2ccc(O)cc2O)c2ccccc12	40µM*	/	/	20µM*	10µM*	35µM*	19*	38*	TbPGK inh=23µM*;Pol kappa inh-2=34*;FEN1 inh-2=85*
Cc1cc(C)n(Cc2ccc(C(=O)N/N=C/c3ccc(-c4ccc([N+](=O)[O-])cc4)o3)o2)n1	32µM*	10µM*	2µM*	25µM*	6.3µM*	56µM*	17*	43*	FEN1 inh-2=76*
CNC(=O)C1CCC(Cn2c(=O)c3sccc3n(CC(=O)N3CCC(C)CC3)c2=O)CC1 (stereo unspecified)	/	10%	-1%	0%	-2%	-6%	/	/	TbPGK inh=-17%
O=C1C=CC(=O)N1Cc1ccncc1	-9%	9%	/	-11%	?	-5%	/	/
